A selection: hits, their analogues and other compounds. The true share with any hit is near 4.1%.
DAX1 inh-1 – inhibits human nuclear receptor DAX1 | HEK293 Gal4-DAX1 luciferase reporter, luminescence | P51843 | inhibition, % at 6.75 µM | hit rate 0.99% among 340,000;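 active = inhibition above the mean over all tested compounds plus 3 SD, cut at about 4.2% in these data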;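 note: 0% = DAX1-transfected cells with DMSO and 100% = empty-vector control cells with DMSO; inhibition shows as a rise in luminescence from relieved DAX1 repression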
Target sequence (P51843 207-470 limits assumed): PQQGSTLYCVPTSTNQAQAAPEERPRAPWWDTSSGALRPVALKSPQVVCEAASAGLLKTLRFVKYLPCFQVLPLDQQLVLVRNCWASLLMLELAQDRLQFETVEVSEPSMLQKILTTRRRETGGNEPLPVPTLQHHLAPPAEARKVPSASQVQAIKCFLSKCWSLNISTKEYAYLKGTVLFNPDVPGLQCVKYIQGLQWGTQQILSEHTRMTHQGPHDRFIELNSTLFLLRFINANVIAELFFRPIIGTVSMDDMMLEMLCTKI
ssDAF-12 act – S. stercoralis DAF-12 activation, primary screen; HEK293 ssDAF-12/GRIP1 lit1-tk-luc reporter, luminescence; % of 3 µM dafachronic acid response; AID 652126; hit rate 1% among 370,000; activation, % at 6.8 µM;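 active = activation above the mean over all tested compounds plus 3 SD, cut at about 0.9% in these data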;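 note: 0% = DMSO-only wells and 100% = 3 µM delta7-dafachronic acid wells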
hgDAF12 agonist – agonists of H. glycines DAF-12 nuclear receptor; HEK293 GAL4-hgDAF12 UAS-luciferase reporter, agonist luminescence; normalized to butyrate control; activation, % at 6.8 µM; hit rate 1.8% among 370,000; AID 687014;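 active = activation above a cutoff set at the mean of all screened compounds plus 3 SD, cut at about 10% in these data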;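 note: 0% = DMSO wells and 100% = sodium butyrate wells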
DAX1 inh-2 – inhibitors of DAX1 repression of SF-1 activated StAR promoter. HEK293T StAR-luciferase reporter, SF-1/DAX-1 repression relief. AID 652010. inhibition, % at 6.8 µM. hit rate 1.1% among 370,000;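 active = inhibition above the mean over all tested compounds plus 3 SD, cut at about 3.6% in these data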;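 note: 0% = DAX-1 cells with DMSO and 100% = cells lacking DAX-1 with DMSO; higher inhibition means more luminescence from relief of DAX-1 repression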
hcDAF12 agonist – H. contortus DAF-12 activation, primary screen | HEK293 hcDAF-12 lit1-tk-luc reporter, luminescence; 0% DMSO, 100% Δ7-dafachronic acid | activation, % at 6.8 µM | AID 652067 | hit rate 1.4% among 370,000;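 active = activation above the mean of all tested compounds plus 3 SD, cut at about 5.5% in these data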;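 note: 100% = response to 3 µM Δ7-dafachronic acid high control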
hgDAF12 conf – hgDAF-12 agonism, confirmation assay. activation, % at 6.8 µM. hit rate 80% among 3,300. HEK293 GAL4-hgDAF12 luciferase reporter, agonist mode; percent of butyrate response. AID 743050. shares compounds with hgDAF12 agonist;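 active = mean activation over triplicate wells above the hit cutoff derived from the earlier primary screen, cut at about 11% in these data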;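 note: 0% = DMSO low control and 100% = 2 mM sodium butyrate high control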
LXRb DAF12 ctr – activates human LXR-beta, counter-screen for DAF-12 agonists | activation, % at 6.8 µM | 3,300 tested, under 10 active | shares compounds with hgDAF12 agonist | HEK293 Gal4-LXR luciferase reporter, 24 h;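 active = mean activation of the triplicate above a set limit carried over from the primary screen, none filed active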
The depositor's hits bear a star; x = no result given.

SMILES	DAX1 inh-1	ssDAF-12 act	hgDAF12 agonist	DAX1 inh-2	hcDAF12 agonist	hgDAF12 conf	LXRb DAF12 ctr
CCn1c(SCC(=O)NC2(C#N)CCCCC2)nc2ccccc2c1=O	-1	-1	0	-1	-1	x	x
COc1ccc(-c2cc(C(=O)NCc3ccccc3)no2)cc1OC	0	-1	20*	-1	-2	-2	0
CC(=O)Nc1cccc(C(=O)N/N=C/c2ccccc2F)c1	3	1	14*	3.7*	5	20*	1
CCCCCN1CCCCC(NC(=O)c2cccc(F)c2)C1=O (configuration not stated)	x	-1	3	0	-1	x	x
Cc1ccnc(NC(=O)Nc2ccc(F)cc2)c1	2	1	14*	3	5	19*	1
O=C(Nc1ccc2[nH]c(=S)sc2c1)c1ccccc1	1	-1	14*	3.7*	1	12*	1
CC(=O)NCCC(=O)Nc1nc2ccc(Oc3ccccc3)cc2s1	2	1	21*	2	5	15*	1
CCCN1C(=O)c2ccc(C(=O)Nc3nccs3)cc2C1=O	0	-2	0	0	-1	x	x
Cc1ccc2c(c1)c1c(n2CC(O)CNC(C)(C)C)CCCC1 (configuration not stated)	0	-2	-3	1	1	x	x
O=C(Nc1cccc(Cl)c1)OCCOC(=O)Nc1cccc(Cl)c1	-1	-1	3	0	-1	x	x
CCOC(=O)c1c(C)nn(-c2ccc(NC(=O)/C=C/C(=O)O)cc2)c1C	-5	-4	-14	-2	-8	x	x
COc1ccccc1NS(=O)(=O)c1cccc(NC(=O)c2cc3ccccc3oc2=O)c1	2	0	16*	3	5	13*	0
O=C(O)c1cc(-c2cccs2)[nH]n1	1	0	15*	0	0	1	0
COc1ccc(C2=Nc3ccccc3N(C(=O)c3cnccn3)C2C(=O)NC2CCCC2)cc1 (configuration not stated)	x	0	3	1	3	x	x
CC1(C)CC2CC(C)(CN2S(=O)(=O)c2ccccc2[N+](=O)[O-])C1 (configuration not stated)	-1	-1	-2	-1	-2	x	x
C/C(=N/NC(=O)c1ccccc1)C1=C(O)CC(C)(C)CC1=O	2	-1	14*	2	3	3	0
CCc1cc2c(nc1CC)CCCN2CCOC	x	-1	0	-1	-1	x	x
Nc1ccccc1NC1=CC(=O)CC(c2ccco2)C1 (configuration not stated)	2	1	13*	2	4	0	0
Cc1cccc(Nc2nc3c(s2)CCCC3)c1	3	0	18*	3	3	16*	1
COc1ccc2nc(NC(=O)CSc3nnc(N)s3)sc2c1	-1	-1	-1	1	0	x	x
COc1ccc(-c2cc(C(=O)NCc3cccnc3)no2)cc1	0	-1	7	0	-1	x	x
O=C1NC[C@@H](CCCCN2C[C@H](Cc3ccc(O)cc3)N(CC3CCCCC3)C(=O)C2=O)N(Cc2ccccc2)C1=O	x	0	-2	1	0	x	x
O=C(/C=C/c1ccccc1)C1C(=O)c2ccccc2C1=O	0	1	22*	1	5	12*	0
COC(=O)c1cc(=O)nc(NN=Cc2ccc(C)cc2)s1	x	-1	0	0	-3	x	x
Cc1occc1C(=O)N/N=C/c1cnn(C)c1C	2	0	16*	3	3	9	0
SMILES	DAX1 inh-1	ssDAF-12 act	hgDAF12 agonist	DAX1 inh-2	hcDAF12 agonist	hgDAF12 conf	LXRb DAF12 ctr
O=C(OCC(=O)N1CCOCC1)c1ccccc1Cc1ccccc1	3	1	17*	4.1*	6.3*	18*	1
O=C(NN1C(=O)c2ccccc2NC1c1ccco1)c1ccc([N+](=O)[O-])cc1 (configuration not stated)	1	-1	18*	0	1	0	0
O=C(Nc1ccn(-c2ccccc2)n1)c1ccccc1Br	2	0	20*	1	0	5	0
COC(=O)c1ccc2nc(NC(=O)C(C)C)sc2c1	1	0	14*	3	2	15*	1
CCC(C)NC(=O)c1cc(-c2ccccc2O)on1 (configuration not stated)	1	-1	14*	3	3	9	0
CCCC(=O)OC/C(O)=C(\C#N)c1nc2ccccc2[nH]1	0	-1	-6	-1	1	x	x
CNC(=O)CC1C(=O)N(c2ccc(Cl)cc2)C(=S)N1NC(=O)c1cccc(F)c1 (configuration not stated)	0	0	3	0	0	x	x
Cc1ccc(C(=O)c2coc3ccc(O)c(Cl)c23)cc1	6.5*	0	17*	3	4	13*	0
Cc1ccc2c(Cl)c(C(=O)Nc3cccnc3)sc2c1	3	-1	20*	3	2	18*	1
COc1ccc(NC(=O)c2ccc(OC(F)F)cc2)cc1Cl	1	1.4*	17*	3.7*	5	12*	0
Cc1ccc(CNC(=O)C2CCC(=O)N(CCc3ccc(Cl)cc3)C2)cc1 (configuration not stated)	0	-1	8	-1	0	x	x
COc1ccc(Nc2nc(-c3sc(N)nc3C)cs2)cc1	1	0	8	0	2	x	x
CCc1ccc(C2c3[nH]c4ccccc4c3CCN2C(=O)CNC(N)=O)cc1 (configuration not stated)	-1	-1	2	0	2	x	x
CCS(=O)(=O)c1ccc(C=NNc2nc3ccccc3o2)cc1	2	0	21*	3	4	15*	1
CC(C)NC(=O)C1(C)CSCC(=O)N1CCOc1ccccc1 (configuration not stated)	x	-2	-3	0	0	x	x
CN1C(=O)C(O)(CC(=O)/C=C/c2ccco2)c2cc(Br)ccc21 (configuration not stated)	-1	0	4	1	3	x	x
COc1cc2c(cc1NC(=O)CSc1nnc(-c3cccc(Cl)c3)n1-c1ccccc1)oc1ccccc12	x	-2	0	-1	-1	x	x
Cc1ccc(N2CCN(C(=O)c3cn(CC4CCCCC4)nn3)C(C)C2)cc1 (configuration not stated)	1	1.0*	15*	4.3*	2	13*	1
c1ccc(-c2noc(-c3cccnc3)n2)nc1	1	0	14*	3	1	12*	0
COc1ccc(CCNC(=O)Nc2ccccc2[N+](=O)[O-])cc1	x	-1	16*	2	1	5	0
COc1ccc(-c2coc3cc(OC4OC(CO)C(O)C(O)C4O)ccc3c2=O)cc1 (configuration not stated)	2	0	9	3	2	x	x
CCCCOc1ccc(C(=O)Nc2ccc3c(c2)OCO3)cc1	2	-1	1	1	2	x	x

High-throughput results (PubChem)
